# Rows were chosen to be rich in hits. Some 4% of all compounds tested hit in one or more screens of this group.
# HIF-2a inh = HIF-2a reporter inhibitors, primary screen, luminescence, 786-0 RCC cells; inhibition, % at 18.8 µM; 360,000 tested, 0.72% active; 786-0 RCC cells HIF-2a reporter, luciferase luminescence, overnight;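 active = inhibition of the luminescence signal of 40% or more relative to plate controls, in a single-dose primary screen at 18.75 µM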
# TROY NFkB inh = inhibitors of TROY-driven NF-kB signaling, primary screen, Q293 LMP1-TROYcd cells, NF-kB luciferase, uHTS; inhibition, % at 10 µM; Q293 LMP1-TROYcd NF-kB luciferase reporter, 4 h; 360,000 tested, 0.98% active;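 active = compounds whose plate-normalised and pattern-corrected inhibition of the luciferase reporter signal at the single screening dose is 50% or more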
# CF NFkB inh = inhibitors of PAF-induced NF-kB signaling, primary screen, cell-based, GFP fluorescence, uHTS; KKLEB NF-kB-GFP reporter, GFP fluorescence overnight; inhibition, % at 5 µM; 360,000 tested, 0.86% active; AID 588850, 2011;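 active = at least 50% inhibition at 5 µM, scaled per plate between neutral and stimulator controls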;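 also: PAF is a Pseudomonas aeruginosa culture filtrate used as stimulus; plate controls were PAF-stimulated DMSO wells for no effect and unstimulated DMSO wells for full effect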
# TWEAK Fn14 block = inhibitors of TWEAK-Fn14 signaling, primary screen, luciferase reporter cells, uHTS; TWEAK-stimulated Fn14 reporter cells, luciferase luminescence, 8 h; inhibition, % at 10 µM; 360,000 tested, 2% active; AID 1159606, 2016; in the data active = inhibition above about 50%
# KKLEB tox = cytotoxicity in KKLEB CF airway cells, primary screen, cytotoxicity control for CF NF-kB inhibitor project, cell-based, uHTS, fluorescence assay plates. activity change (cytotoxicity), % at 5 µM. KKLEB CF airway cells viability, ATPlite luminescence, overnight; stronger effect = lower value; cells stimulated with P. aeruginosa culture filtrate. 360,000 tested, 0.36% active;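 active = corrected activity change at or below -50% at 5 µM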
# Peg3 promoter = Peg3 promoter-driven luciferase inhibitors, primary screen, cell-based, HeLa, luciferase luminescence; inhibition, % at 20 µM; AID 588405, 2011; HeLa PEG-Prom luciferase reporter, overnight; 360,000 tested, 1.7% active;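 active = inhibition of at least 50% at 20 µM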
# Starred values were filed as active, the others as inactive; . = not tested or not shown.
SMILES,HIF-2a inh,TROY NFkB inh,CF NFkB inh,TWEAK Fn14 block,KKLEB tox,Peg3 promoter
CNC(=O)/C(C#N)=c1\s/c(=C/C(=O)OC)c(=O)n1-c1ccccc1,32.5,9.0,-1.4,-8.6,-1.1,-13.9
O=C(COc1cccc(Cl)c1)Nc1nc(-c2ccc(S(=O)(=O)N3CCOCC3)cc2)cs1,11.8,38.4,-6.3,56.5*,-1.5,23.8
COc1ccccc1C(=O)Nc1c(C(=O)N2CCN(C)CC2)oc2ccccc12,-12.6,4.5,-6.3,-40.0,-3.8,-1.4
Cc1onc(-c2c(F)cccc2Cl)c1C(=O)N(C)C1CCCCC1,15.6,3.2,-25.0,3.7,6.9,14.5
CCC(C(=O)Nc1ccc(S(=O)(=O)Nc2ncccn2)cc1)c1ccccc1 (stereo not given),18.5,13.8,-6.6,85.6*,0.7,6.8
Cc1ccc(/C=C2/C(=O)ON=C2c2ccccc2)o1,68.4*,-7.7,11.3,15.0,-1.8,50.1*
O=C1C2C3c4ccccc4C(c4ccccc43)C2c2nc3ccccc3n21 (stereo not given),17.8,.,-12.5,51.5*,12.4,0.8
CC(C)C[C@@H](CN1CCC[C@H]1CN1C(=O)C(=O)NC[C@@H]1Cc1ccccc1)N1C[C@H](Cc2ccccc2)N(CC2CCCCC2)C(=O)C1=O,-24.2,38.5,.,15.2,.,.
Cc1cc(C(=O)OC(C)C(=O)NC2CCCCC2C)c2ccccc2n1 (stereo not given),9.4,-5.2,7.3,-9.3,-10.3,-1.1
COc1cc(-c2noc(C)c2C#Cc2ccc(N)cc2)cc(OC)c1OC,-46.6,28.6,51.7*,40.0,-21.3,-66.5
COc1ccc(C(=O)Nn2c(SCC(=O)c3ccccc3)nc3ccccc3c2=O)cc1,15.7,79.6*,-22.8,91.8*,-3.7,-24.9
CCCNC(=O)c1ccc2nc(-c3ccccc3)c(-c3ccccc3)nc2c1,0.8,-9.2,9.7,38.9,-4.8,16.6
O=C(O)c1cc(NC(=O)C2CCCO2)cc(C(=O)O)c1 (stereo not given),15.2,16.2,-14.8,30.6,1.4,11.2
COc1ccc(/C=C2/SC(=S)NC2=O)cc1OCc1ccccc1,18.5,50.9*,33.7,-8.0,-22.0,21.0
C#CCNC(=O)C1=C[C@@H](c2cn(C(C)=O)c3ccccc23)C[C@@H](OCc2ccc(CO)cc2)O1,6.6,1.5,-18.9,-17.8,14.5,-13.2
COc1ccccc1C(=O)Nc1c(C(=O)N(CCN(C)C)Cc2ccco2)oc2ccccc12,-2.8,-39.3,12.8,-14.3,-31.2,92.3*
Cc1cc(C=O)sc1[B-](F)(F)F,7.6,-8.7,10.5,9.9,-4.4,-8.7
COC(=O)C1=C(C)NC2=C(C(=O)c3ccccc32)C1c1cccc(OC)c1 (stereo not given),22.7,-2.8,-9.4,15.9,15.1,12.1
COc1ccc(C/C(N)=N/OC(=O)c2ccc(Cl)cc2)cc1,-2.5,-64.9,-14.2,-9.9,9.1,2.6
COc1ccc(Oc2c(OC)cc(NCc3ccc(CN)cc3)c3ncccc23)cc1,2.6,-3.5,-3.0,-3.5,8.4,4.0
O=C(N/N=C1\CCc2ccccc21)c1ccc(O)cc1,-218.7,-59.9,2.2,50.5*,-3.5,-179.9
O=C(Nc1ccc(OC(F)(F)F)cc1)Nc1cccnc1,-79.4,-28.7,9.1,-6.3,-7.0,-41.3
Cc1cc(C(=O)N/N=C2\CC(=O)CC(C)(C)C2)c(C)n1-c1ccccc1,0.3,53.3*,-6.2,22.4,4.8,10.7
CCN(Cc1ccccc1)S(=O)(=O)c1ccc(C(=O)N(CCCN(C)C)c2nc3c(C)c(C)ccc3s2)cc1,-2.3,7.6,30.0,-28.8,-23.9,92.9*
CO[C@H]1/C=C/O[C@@]2(C)Oc3c(C)c(O)c4c(O)c(c(C=NN5CCN(C)CC5)c(O)c4c3C2=O)NC(=O)/C(C)=C\C=C\[C@H](C)[C@H](O)[C@@H](C)[C@@H](O)[C@@H](C)[C@H](OC(C)=O)[C@@H]1C,25.4,4.2,54.6*,-5.3,-6.9,-11.0
Cc1cc(C(=O)Nc2ccc3c(c2)OCCO3)c(C)o1,-219.8,-64.5,-8.8,3.3,-4.4,-208.8
COc1ccc(NC(=O)CSCC(=O)N(C)Cc2ccc3c(c2)OCCO3)cc1,16.6,2.6,-0.1,-7.5,0.7,-11.7
CCOC(=O)N=Nc1c2ccccc2c2nc3no[nH]c3nc12,-38.2,66.3*,94.7*,90.1*,-65.2*,107.8*
